Results reported in ChEMBL document CHEMBL1961873, “Compounds: GSK PKIS; Assays: Nanosyn kinase panel” (2012).

Columns and labels:
[1] = molecular target: High affinity nerve growth factor receptor (Homo sapiens) (UniProt P04629); conditions: at 1 µM;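 further: each value is the mean percent inhibition of TRKA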
[2] = molecular target: BDNF/NT-3 growth factors receptor (Homo sapiens) (UniProt Q16620); conditions: at 0.1 µM
[3] = molecular target: BDNF/NT-3 growth factors receptor (Homo sapiens) (UniProt Q16620); conditions: at 1 µM
[4] = molecular target: NT-3 growth factor receptor (Homo sapiens) (UniProt Q16288); conditions: at 0.1 µM
[5] = molecular target: NT-3 growth factor receptor (Homo sapiens) (UniProt Q16288); conditions: at 1 µM
[6] = molecular target: T1, Tyrosine-protein kinase TXK (Homo sapiens) (UniProt P42681); conditions: at 0.1 µM
T1 sequence (whole entry): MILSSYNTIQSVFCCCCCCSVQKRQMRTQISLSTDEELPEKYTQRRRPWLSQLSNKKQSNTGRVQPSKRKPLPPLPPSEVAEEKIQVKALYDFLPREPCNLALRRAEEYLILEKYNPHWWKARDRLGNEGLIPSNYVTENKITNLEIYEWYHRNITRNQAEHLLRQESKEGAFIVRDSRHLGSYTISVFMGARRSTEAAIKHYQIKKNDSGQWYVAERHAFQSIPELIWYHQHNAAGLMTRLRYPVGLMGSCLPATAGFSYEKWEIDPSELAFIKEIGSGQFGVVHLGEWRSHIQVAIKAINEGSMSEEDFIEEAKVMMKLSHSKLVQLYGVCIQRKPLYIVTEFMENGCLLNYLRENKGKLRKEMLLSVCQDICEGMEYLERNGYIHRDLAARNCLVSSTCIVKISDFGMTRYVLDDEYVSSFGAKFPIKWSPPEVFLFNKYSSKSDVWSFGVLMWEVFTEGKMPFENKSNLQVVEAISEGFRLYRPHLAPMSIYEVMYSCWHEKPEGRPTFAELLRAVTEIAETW

[7] = molecular target: T1, Tyrosine-protein kinase TXK (Homo sapiens); conditions: at 1 µM
[8] = molecular target: Non-receptor tyrosine-protein kinase TYK2 (Homo sapiens) (UniProt P29597); conditions: at 0.1 µM;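 further: each value is a mean of the inhibition readings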
[9] = molecular target: T2, Dual specificity protein kinase TTK (Homo sapiens) (UniProt P33981); conditions: at 1 µM;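 further: reported figures are mean TTK inhibition at 1 µM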
T2 sequence (whole entry): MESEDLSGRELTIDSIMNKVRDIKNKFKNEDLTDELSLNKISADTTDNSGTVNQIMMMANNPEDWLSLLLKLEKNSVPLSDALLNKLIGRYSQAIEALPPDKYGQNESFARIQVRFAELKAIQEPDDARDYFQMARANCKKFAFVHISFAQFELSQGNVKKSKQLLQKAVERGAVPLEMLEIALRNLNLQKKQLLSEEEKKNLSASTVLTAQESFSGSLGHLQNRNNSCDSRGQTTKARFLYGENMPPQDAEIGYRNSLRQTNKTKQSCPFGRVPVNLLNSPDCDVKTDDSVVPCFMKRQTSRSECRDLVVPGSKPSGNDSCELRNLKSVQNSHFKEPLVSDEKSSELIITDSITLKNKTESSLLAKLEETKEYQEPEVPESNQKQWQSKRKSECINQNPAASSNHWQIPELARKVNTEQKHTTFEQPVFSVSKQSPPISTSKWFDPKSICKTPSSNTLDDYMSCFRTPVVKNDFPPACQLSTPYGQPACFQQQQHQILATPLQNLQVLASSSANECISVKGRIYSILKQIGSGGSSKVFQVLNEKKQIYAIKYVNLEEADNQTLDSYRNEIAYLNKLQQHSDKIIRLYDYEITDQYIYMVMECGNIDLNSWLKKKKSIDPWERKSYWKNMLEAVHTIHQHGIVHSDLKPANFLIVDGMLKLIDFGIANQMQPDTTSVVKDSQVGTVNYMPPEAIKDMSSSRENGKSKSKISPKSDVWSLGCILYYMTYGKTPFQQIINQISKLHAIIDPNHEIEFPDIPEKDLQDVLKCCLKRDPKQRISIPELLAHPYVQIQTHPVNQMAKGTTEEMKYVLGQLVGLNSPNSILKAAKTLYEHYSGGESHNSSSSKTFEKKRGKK

[10] = molecular target: T3, Aurora kinase A (Homo sapiens) (UniProt O14965); conditions: at 0.1 µM
T3 sequence (whole entry): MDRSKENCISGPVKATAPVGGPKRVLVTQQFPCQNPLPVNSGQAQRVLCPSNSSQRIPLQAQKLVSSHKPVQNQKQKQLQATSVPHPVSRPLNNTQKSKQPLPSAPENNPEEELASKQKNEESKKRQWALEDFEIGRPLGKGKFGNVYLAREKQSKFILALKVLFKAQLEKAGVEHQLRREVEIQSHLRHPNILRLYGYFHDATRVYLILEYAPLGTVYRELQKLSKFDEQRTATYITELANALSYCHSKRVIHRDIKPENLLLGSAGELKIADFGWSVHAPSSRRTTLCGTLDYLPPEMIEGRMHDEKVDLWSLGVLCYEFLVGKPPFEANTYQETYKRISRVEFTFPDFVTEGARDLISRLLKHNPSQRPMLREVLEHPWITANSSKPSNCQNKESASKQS

[11] = molecular target: T3, Aurora kinase A (Homo sapiens); conditions: at 1 µM
[12] = molecular target: Aurora kinase B (Homo sapiens) (UniProt Q96GD4); conditions: at 0.1 µM
[13] = molecular target: Aurora kinase B (Homo sapiens) (UniProt Q96GD4); conditions: at 1 µM
[14] = molecular target: T4, Aurora kinase C (Homo sapiens) (UniProt Q9UQB9); conditions: at 0.1 µM
T4 sequence (whole entry): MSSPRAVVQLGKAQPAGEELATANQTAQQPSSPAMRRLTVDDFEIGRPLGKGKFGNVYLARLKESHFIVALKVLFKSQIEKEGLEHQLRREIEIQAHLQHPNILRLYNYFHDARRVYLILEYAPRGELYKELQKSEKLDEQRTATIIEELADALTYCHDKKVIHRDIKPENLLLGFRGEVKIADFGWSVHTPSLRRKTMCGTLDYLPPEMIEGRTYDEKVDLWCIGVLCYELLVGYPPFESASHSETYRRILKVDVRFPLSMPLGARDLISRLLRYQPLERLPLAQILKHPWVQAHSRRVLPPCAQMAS

[15] = molecular target: T4, Aurora kinase C (Homo sapiens); conditions: at 1 µM
[16] = molecular target: Serine/threonine-protein kinase 10 (Homo sapiens) (UniProt O94804); conditions: at 0.1 µM
[17] = molecular target: Serine/threonine-protein kinase 10 (Homo sapiens) (UniProt O94804); conditions: at 1 µM
[18] = molecular target: T5, Mitogen-activated protein kinase kinase kinase kinase 2 (Homo sapiens) (UniProt Q12851); conditions: at 0.1 µM
T5 sequence (whole entry): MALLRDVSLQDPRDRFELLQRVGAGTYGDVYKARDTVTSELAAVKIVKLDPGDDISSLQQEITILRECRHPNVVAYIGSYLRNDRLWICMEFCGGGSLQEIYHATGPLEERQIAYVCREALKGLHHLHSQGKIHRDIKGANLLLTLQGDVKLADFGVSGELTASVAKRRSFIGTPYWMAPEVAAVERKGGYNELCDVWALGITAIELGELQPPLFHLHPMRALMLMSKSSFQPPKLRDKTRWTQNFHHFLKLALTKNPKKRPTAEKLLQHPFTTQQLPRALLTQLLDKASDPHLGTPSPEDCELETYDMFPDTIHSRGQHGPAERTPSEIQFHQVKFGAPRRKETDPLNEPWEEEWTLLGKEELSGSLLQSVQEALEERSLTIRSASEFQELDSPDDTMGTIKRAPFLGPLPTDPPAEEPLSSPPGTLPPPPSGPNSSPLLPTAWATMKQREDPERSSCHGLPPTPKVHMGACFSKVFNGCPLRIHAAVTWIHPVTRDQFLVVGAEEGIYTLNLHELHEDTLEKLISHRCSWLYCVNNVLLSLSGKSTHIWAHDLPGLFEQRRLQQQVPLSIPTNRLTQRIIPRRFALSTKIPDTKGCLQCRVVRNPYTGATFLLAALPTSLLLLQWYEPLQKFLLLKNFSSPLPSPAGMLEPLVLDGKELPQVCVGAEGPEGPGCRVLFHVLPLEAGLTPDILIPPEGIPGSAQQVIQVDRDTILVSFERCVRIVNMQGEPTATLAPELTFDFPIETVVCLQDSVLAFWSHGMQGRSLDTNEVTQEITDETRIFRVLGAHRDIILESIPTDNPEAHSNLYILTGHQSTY

[19] = molecular target: T5, Mitogen-activated protein kinase kinase kinase kinase 2 (Homo sapiens); conditions: at 1 µM
[20] = molecular target: Mitogen-activated protein kinase kinase kinase kinase 4 (Homo sapiens) (UniProt O95819); conditions: at 0.1 µM
Chain of Mitogen-activated protein kinase kinase kinase kinase 4 (Homo sapiens) (O95819 2-1239 limits assumed): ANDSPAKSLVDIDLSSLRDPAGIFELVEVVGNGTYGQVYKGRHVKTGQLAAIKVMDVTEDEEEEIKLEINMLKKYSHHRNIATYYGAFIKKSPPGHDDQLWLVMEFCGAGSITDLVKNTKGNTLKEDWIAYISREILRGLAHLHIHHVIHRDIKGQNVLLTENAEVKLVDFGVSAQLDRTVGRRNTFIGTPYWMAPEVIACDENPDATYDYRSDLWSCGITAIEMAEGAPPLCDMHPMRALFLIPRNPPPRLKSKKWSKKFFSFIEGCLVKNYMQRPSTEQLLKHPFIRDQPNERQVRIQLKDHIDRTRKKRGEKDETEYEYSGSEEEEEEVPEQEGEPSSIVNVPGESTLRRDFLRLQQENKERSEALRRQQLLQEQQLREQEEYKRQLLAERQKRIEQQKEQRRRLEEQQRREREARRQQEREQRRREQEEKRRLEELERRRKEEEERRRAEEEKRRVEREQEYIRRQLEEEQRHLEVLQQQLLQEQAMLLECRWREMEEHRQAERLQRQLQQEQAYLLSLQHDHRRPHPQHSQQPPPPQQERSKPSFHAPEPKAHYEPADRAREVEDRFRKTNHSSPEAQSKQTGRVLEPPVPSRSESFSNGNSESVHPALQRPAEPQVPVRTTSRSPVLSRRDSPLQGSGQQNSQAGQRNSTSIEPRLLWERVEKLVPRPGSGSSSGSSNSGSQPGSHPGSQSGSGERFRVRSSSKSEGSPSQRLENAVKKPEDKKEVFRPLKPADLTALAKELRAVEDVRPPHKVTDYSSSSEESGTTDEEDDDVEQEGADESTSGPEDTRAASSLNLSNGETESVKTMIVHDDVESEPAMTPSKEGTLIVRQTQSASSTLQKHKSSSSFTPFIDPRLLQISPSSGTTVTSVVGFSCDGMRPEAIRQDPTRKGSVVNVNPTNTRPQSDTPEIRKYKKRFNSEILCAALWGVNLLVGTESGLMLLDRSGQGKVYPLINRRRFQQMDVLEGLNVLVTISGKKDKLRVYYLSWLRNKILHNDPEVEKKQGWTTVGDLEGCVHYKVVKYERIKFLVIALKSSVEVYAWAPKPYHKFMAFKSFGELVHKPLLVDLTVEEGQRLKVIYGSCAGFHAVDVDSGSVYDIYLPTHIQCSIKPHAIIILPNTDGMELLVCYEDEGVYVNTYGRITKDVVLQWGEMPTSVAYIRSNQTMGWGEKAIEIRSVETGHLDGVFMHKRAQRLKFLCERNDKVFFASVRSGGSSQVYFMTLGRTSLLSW

Chain of Serine/threonine-protein kinase 10 (Homo sapiens) (O94804 whole entry, looked up): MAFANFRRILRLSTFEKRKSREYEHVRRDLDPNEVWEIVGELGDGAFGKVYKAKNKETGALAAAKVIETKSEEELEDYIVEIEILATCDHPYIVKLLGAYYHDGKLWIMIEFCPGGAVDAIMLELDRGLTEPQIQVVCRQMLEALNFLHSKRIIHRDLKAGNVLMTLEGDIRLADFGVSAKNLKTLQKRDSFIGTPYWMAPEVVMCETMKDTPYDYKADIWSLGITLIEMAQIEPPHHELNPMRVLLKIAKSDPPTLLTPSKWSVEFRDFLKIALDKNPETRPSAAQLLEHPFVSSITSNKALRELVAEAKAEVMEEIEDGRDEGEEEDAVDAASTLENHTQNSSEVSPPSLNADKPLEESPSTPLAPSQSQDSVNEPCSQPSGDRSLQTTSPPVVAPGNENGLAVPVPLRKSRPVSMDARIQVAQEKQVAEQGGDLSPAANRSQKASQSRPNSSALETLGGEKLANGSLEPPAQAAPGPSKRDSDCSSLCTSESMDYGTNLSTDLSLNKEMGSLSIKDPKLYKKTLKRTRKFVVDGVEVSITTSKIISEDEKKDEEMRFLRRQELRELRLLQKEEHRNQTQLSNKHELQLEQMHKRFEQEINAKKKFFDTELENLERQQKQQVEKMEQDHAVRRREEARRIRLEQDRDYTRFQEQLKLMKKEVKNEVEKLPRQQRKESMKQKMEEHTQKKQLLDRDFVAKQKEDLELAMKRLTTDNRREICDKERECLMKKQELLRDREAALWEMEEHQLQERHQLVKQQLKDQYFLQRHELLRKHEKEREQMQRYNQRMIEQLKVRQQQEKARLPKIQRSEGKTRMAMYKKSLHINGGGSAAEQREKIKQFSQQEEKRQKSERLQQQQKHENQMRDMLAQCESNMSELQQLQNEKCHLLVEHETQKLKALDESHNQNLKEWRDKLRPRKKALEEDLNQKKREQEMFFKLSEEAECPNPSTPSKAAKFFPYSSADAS
Chain of Non-receptor tyrosine-protein kinase TYK2 (Homo sapiens) (P29597 whole entry): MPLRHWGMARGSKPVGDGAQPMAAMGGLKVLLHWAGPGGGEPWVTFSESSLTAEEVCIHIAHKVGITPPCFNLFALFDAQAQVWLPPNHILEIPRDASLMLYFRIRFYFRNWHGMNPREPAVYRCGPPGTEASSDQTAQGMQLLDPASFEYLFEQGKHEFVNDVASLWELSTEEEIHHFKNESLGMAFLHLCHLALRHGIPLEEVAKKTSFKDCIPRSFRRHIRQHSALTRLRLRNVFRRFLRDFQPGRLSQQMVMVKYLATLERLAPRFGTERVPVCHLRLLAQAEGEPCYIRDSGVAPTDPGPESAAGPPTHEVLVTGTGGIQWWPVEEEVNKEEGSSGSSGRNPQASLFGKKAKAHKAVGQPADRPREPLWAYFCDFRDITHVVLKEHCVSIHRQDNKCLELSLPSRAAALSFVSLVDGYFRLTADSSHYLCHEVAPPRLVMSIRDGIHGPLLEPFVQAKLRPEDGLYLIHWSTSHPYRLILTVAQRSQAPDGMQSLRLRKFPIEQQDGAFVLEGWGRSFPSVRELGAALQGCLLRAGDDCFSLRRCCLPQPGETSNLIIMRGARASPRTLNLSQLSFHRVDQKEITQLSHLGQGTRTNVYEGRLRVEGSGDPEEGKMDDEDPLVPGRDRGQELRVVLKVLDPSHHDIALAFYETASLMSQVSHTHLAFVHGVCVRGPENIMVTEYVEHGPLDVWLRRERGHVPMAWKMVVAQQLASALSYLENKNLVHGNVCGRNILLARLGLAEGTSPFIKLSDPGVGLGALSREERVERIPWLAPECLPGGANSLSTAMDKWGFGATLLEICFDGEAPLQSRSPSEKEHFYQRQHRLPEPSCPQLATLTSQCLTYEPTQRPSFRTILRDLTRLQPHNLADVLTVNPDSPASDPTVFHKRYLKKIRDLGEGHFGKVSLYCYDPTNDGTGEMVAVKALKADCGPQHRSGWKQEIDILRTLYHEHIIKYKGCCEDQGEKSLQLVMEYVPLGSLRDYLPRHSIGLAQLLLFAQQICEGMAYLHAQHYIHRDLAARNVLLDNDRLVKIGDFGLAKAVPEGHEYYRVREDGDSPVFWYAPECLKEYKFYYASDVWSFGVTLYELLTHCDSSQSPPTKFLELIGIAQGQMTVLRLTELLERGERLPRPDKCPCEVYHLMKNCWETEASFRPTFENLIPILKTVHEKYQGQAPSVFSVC
Chain of NT-3 growth factor receptor (Homo sapiens) (Q16288 32-839 limits assumed): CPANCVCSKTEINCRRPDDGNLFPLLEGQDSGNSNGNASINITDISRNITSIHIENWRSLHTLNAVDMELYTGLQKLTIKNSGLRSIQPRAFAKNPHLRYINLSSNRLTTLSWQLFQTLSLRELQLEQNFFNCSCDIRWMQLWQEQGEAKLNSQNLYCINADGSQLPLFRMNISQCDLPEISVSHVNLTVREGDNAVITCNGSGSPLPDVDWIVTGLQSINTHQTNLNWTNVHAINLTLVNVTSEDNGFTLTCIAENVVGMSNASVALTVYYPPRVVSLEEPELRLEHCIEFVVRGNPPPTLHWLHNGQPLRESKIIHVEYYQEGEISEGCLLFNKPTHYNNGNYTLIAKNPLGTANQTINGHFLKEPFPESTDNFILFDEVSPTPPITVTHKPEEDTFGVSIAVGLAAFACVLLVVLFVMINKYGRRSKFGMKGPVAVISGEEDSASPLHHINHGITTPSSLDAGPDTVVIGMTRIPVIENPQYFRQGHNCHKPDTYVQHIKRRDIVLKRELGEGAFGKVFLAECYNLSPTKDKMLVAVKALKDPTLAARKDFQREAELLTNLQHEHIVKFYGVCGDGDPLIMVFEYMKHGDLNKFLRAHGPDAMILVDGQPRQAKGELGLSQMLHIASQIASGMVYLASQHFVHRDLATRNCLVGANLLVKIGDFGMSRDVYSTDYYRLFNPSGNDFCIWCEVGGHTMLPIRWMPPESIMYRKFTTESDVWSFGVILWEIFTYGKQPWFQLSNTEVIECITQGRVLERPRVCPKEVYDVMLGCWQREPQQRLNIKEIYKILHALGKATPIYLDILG
Chain of BDNF/NT-3 growth factors receptor (Homo sapiens) (Q16620 32-822 limits assumed): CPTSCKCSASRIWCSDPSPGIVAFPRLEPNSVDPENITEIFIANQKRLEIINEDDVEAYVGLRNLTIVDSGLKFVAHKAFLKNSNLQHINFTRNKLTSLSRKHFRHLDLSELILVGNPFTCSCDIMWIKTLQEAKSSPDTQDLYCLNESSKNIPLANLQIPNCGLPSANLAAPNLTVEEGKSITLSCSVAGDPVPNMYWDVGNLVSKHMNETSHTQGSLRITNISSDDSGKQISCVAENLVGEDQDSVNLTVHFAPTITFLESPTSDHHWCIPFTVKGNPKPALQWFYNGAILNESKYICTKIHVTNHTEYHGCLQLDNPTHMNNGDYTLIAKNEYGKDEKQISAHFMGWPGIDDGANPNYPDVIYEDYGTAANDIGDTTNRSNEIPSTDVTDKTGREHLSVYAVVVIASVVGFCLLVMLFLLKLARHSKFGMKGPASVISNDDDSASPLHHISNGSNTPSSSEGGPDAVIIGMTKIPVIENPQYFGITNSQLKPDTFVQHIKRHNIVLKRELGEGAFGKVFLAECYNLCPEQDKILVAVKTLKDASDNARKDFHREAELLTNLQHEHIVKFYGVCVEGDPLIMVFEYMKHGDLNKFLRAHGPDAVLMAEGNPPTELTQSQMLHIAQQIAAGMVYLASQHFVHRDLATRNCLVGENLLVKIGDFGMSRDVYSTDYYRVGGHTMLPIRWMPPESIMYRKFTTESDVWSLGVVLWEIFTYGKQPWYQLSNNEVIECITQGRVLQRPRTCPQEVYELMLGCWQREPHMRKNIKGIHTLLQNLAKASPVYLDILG

Structure (SMILES)	inhibition [1] [%]	inhibition [2] [%]	inhibition [3] [%]	inhibition [4] [%]	inhibition [5] [%]	inhibition [6] [%]	inhibition [7] [%]	inhibition [8] [%]	inhibition [9] [%]	inhibition [10] [%]	inhibition [11] [%]	inhibition [12] [%]	inhibition [13] [%]	inhibition [14] [%]	inhibition [15] [%]	inhibition [16] [%]	inhibition [17] [%]	inhibition [18] [%]	inhibition [19] [%]	inhibition [20] [%]
COc1cc(C=NNc2ncnc3c2cnn3Cc2ccccc2)ccc1O	2.96	0.74	23.4	0.17	14	1.55	19.6	3.47	3.09	2.88	25.6	2.52	34.4	1.25	10.6	-4.65	5.71	0.89	4.63	-1.52
COc1cc2c(cc1Nc1nc(Nc3ccsc3C(N)=O)c3cc[nH]c3n1)N(C(=O)CN(C)C)CCC2		-0.6	3.59	-1.52	3.92	-2.39	-1.59	-8.98	36.4	2.03		0.75	2.92	1.46	2.53	11.4	17.4	1.63	11.8	9.31
CCn1c(-c2nonc2N)nc2c(C#CCN)ncc(OCCCN)c21	-4.23	-0.67	-1.3	0.15	2.14	-1.46	-3.71	5.99	-3.71	-1.21	5.16	4.99	6.36	3.54	-8.09	4.42	11.3	3.61	4.55	1.78
COc1cccc(-n2ncc3c(N/N=C/c4ccncc4)ncnc32)c1	12.8	7.74	37.6	8.44	36.9	4.8	18.6	-2.74	18.5	12.1	73.8	7.94	43.1	7.33	61.4	5.83	33.5	2.12	7.06	20.1
CCn1c(-c2nonc2N)nc2c(C#CC(C)(C)O)ncc(OCC3CCNCC3)c21	2.62	3.08	1.98	3.15	3.69	-1.16	-1.53	-1.24	11.4	-1.94	3.09	-0.07	0.45	-3.33		3.91	13.6	1.42	1.95	4.98
Nc1nonc1-c1nc2cnccc2n1C1CCCCC1	-1.13	-1.42	-0.84	-0.5	0.67	-1.24	-0.03	4.5	4.51	-0.63	5.79	0.62	7.52	-0.66	5.22	0.39	18.4	3.87	20.4	6.25
NC(=O)c1sc(-n2cnc3cc(C(F)(F)F)ccc32)cc1OCc1ccccc1Br	-0.05	3	1.49	1.41	2.25	1.4	3.45	0.53	3.54	1.18	2.05	-0.8	2.44	1.36	4.02	7.36	34.7	1.32	5.29	3.11
